Records with an inconclusive call do not appear. Active and inactive are the calls of the source. The calls were made as follows, unless noted: active = hit-call score of the fitted dose curve at least 0.9, where 1 is the maximum; inactive = score below 0.9.

Assay [1] in a line: CCTE_Shafer_MEA_dev_firing_rate_mean: CCTE's Neural Network Formation Assay for Mean Firing Rate, Shafer Lab (AID 2284031). In a few lines:
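Developing rat cortical networks on MEA plates undergo 12-day compound exposure. Firing frequency, averaged across active electrodes, is integrated as area under the curve over four recording days, referenced to DMSO.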

Assay [2] can be described thus: CCTE_Shafer_MEA_dev_per_burst_spike_percent: CCTE's Neural Network Formation Assay for Percent of Spikes in a Burst, Shafer Lab (AID 2284032). In a few lines: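 Rat primary cortical neurons on 16-electrode MEA wells, dosed from plating day 0 for 12 days with renewal on DIV 5 and 9; spikes-in-bursts percentage averaged over bursting electrodes, collapsed as AUC across days 5, 7, 9, 12; loss direction versus DMSO.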

The nature of assay [3]: CCTE_Shafer_MEA_dev_active_electrodes_number: CCTE's Neural Network Formation Assay for Number of Active Electrodes, Shafer Lab (AID 2284040; active = hit-call score of the fitted dose curve at least 0.9, where 1 is the maximum). Summed up:
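Rat cortical primary cultures, 1.5 x 10^5 cells/well, PEI-coated MEA, laminin drop. Continuous exposure DIV 0–12; full media/compound change DIV 5, 9. Readout: electrodes with mean firing ≥5 spikes/min; AUC across days; loss vs DMSO.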

Assay [4] can be described thus: CCTE_Shafer_MEA_dev_burst_rate: CCTE's Neural Network Formation Assay for Burst Rate, Shafer Lab (AID 2284042). Summed up:
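Exposure ran continuously over 12 days of network development in rat cortical cultures, with compound refreshed during full media changes on DIV 5 and 9. Single-electrode bursts per recording time, well-mean over active electrodes, trapezoidal AUC across days 5–12, fitted downward relative to DMSO.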

The nature of assay [5]: CCTE_Shafer_MEA_dev_bursting_electrodes_number: CCTE's Neural Network Formation Assay for Number of Bursting Electrodes, Shafer Lab (AID 2284043; active = hit-call score of the fitted dose curve at least 0.9, where 1 is the maximum). Summed up: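 Read-out is the per-well number of electrodes bursting at least once every 2 minutes, recorded on days 5, 7, 9 and 12 and collapsed by trapezoidal area under the curve. Cultures were primary rat cortical neurons on MEA plates, treated continuously from plating.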

A short description of assay [6]: CCTE_Shafer_MEA_dev_per_burst_interspike_interval: CCTE's Neural Network Formation Assay for Burst Interspike Interval, Shafer Lab (AID 2284044).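 Also: mean spike spacing inside bursts as AUC over recordings on days 5 7 9 12.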 Summed up: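 Neurons from rat cortex plated onto PEI-coated MEA wells with laminin […] at 1.5 x 10^5 cells/well, then treated from day 0. Media and compound fully replaced on DIV 5 and 9. Extracellular spontaneous firing recorded four times; interspike interval per burst summarised as AUC.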

The nature of assay [7]: CCTE_Shafer_MEA_dev_burst_duration_mean: CCTE's Neural Network Formation Assay for Mean Burst Duration, Shafer Lab (AID 2284045). Summed up: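 Read-out: average first-to-last-spike interval within single-electrode bursts, averaged over bursting electrodes per well, then summarised as area under the curve across days 5, 7, 9 and 12. Developing rat cortical networks were exposed from day 0.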

Assay [8] can be described thus: CCTE_Shafer_MEA_dev_interburst_interval_mean: CCTE's Neural Network Formation Assay for Mean Interburst Interval, Shafer Lab (AID 2284046).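 Also: curve fitted for decrease in interburst interval relative to DMSO.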 In a few lines: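 Primary rat cortical neurons on PEI-coated 48-well MEA plates (laminin added with cells at plating) (16 electrodes/well), exposed from plating day 0 with renewal at DIV 5 and 9. Mean inter-burst interval averaged over bursting electrodes, AUC across days 5, 7, 9, 12; DMSO baseline.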

The nature of assay [9]: CCTE_Shafer_MEA_dev_inter_network_spike_interval_mean: CCTE's Neural Network Formation Assay for Mean Inter-network Spike Interval, Shafer Lab (AID 2284047). Summed up:
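Mean time between consecutive network-spike peaks, recorded extracellularly (adaptive spike detection) on DIV 5, 7, 9 and 12, summarized as trapezoidal AUC. Rat cortical cultures on MEAs dosed continuously days 0–12, re-dosed at feeds; loss-of-signal fit relative to DMSO.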

Assay [10] can be described thus: CCTE_Shafer_MEA_dev_network_spike_number: CCTE's Neural Network Formation Assay for Number of Network Spikes, Shafer Lab (AID 2284048).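 Also: synchronized bursts across electrodes counted on days 5 7 9 12 and integrated as AUC.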 In a few lines: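 Developing networks of primary rat cortical neurons are treated over 12 days starting at plating, with media and compound fully replaced on DIV 5 and 9. Network spike counts from four recording days are integrated as trapezoidal AUC.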

Assay [11] can be described thus: CCTE_Shafer_MEA_dev_network_spike_peak: CCTE's Neural Network Formation Assay for Mean Number of Electrodes in Network Spike, Shafer Lab (AID 2284049). Summed up: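 Rat cortical primary culture, 1.5 x 10^5 cells/well, 48-well MEA (16 electrodes/well). Dosing day 0 through DIV 12, full media/compound exchange DIV 5, 9. AxIS adaptive spike detection; AUC over days 5/7/9/12; loss-of-signal vs DMSO.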

Assay [12] in a line: CCTE_Shafer_MEA_dev_spike_duration_mean: CCTE's Neural Network Formation Assay for Mean Spike Duration, Shafer Lab (AID 2284051). Summed up: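 Spontaneous activity was recorded on days 5, 7, 9 and 12 from rat cortical cultures grown on microelectrode arrays and dosed continuously from day 0, with media and compound renewed after the DIV 5 and 9 recordings. Network-spike duration was collapsed by area under the curve.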

Assay [13] in a line: CCTE_Shafer_MEA_dev_network_spike_duration_std: CCTE's Neural Network Formation Assay for Standard Deviation of Network Spike Duration, Shafer Lab (AID 2284052).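 Also: hits are decreases in network spike duration SD versus DMSO vehicle.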 In a few lines:
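Network spike duration variability was collapsed across recordings on days 5, 7, 9 and 12 by trapezoidal area-under-curve and fitted downward against DMSO. Cultures were rat cortical neurons on PEI-coated MEA plates, dosed continuously from plating, refed with compound DIV 5/9.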

Assay [14] is described as follows: CCTE_Shafer_MEA_dev_per_network_spike_spike_number_mean: CCTE's Neural Network Formation Assay for Mean Number of Spikes in a Network Spike, Shafer Lab (AID 2284053). Summed up:
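Mean spike count within each network spike, taken in a 0.05 s window at its peak, was recorded on days 5, 7, 9 and 12 and integrated as trapezoidal area under the curve. Rat cortical cultures on MEA plates received continuous compound from day 0, refreshed at medium changes on DIV 5 and 9.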

Assay [15] in a line: CCTE_Shafer_MEA_dev_per_network_spike_spike_percent: CCTE's Neural Network Formation Assay for Percent of Spikes in a Network Spike, Shafer Lab (AID 2284054). In a few lines:
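Rat primary cortical cultures, 1.5 x 10^5 cells/well on MEA. Continuous compound exposure d0–12, medium/compound renewed DIV 5, 9. Network-spike spike % (0.05 s peak window), AUC over 4 recordings, DMSO baseline.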

Assay [16] is described as follows: CCTE_Deisenroth_AIME_384WELL_CTox_Active: Cytotoxicity Assessment (CTOX) in CCTE's 384-well Estrogen Receptor Transactivation Assay with AIME metabolic competence (metabolism positive), Deisenroth Lab (AID 2284037; active = hit-call score of the fitted dose curve at least 0.9, where 1 is the maximum;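 also: chemicals first conditioned 2 h by alginate-bound induced rat liver S9 before cells; activity means signal loss indicating cell death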). Summed up:
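Cytotoxicity in VM7Luc4E2 breast cells, 24 hour, measured as protease-substrate fluorescence loss, after 2-hour metabolic conditioning with induced rat hepatic S9 in alginate microspheres. Concentrations 0.002 - 200 uM, 10 points, bidirectional fitting.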

A short description of assay [17]: CCTE_Deisenroth_AIME_384WELL_CTox_Inactive: Cytotoxicity Assessment (CTOX) in CCTE's 384-well Estrogen Receptor Transactivation Assay without AIME metabolic competence (metabolism negative), Deisenroth Lab (AID 2284039; active = hit-call score of the fitted dose curve at least 0.9, where 1 is the maximum;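 also: cell viability via live-cell protease substrate cleaved to fluorescent probe; loss of fluorescence signal means loss of viability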). Summed up: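 Fluorescent protease-substrate viability readout after 24 h exposure of VM7Luc4E2 cells to conditioned medium. Chemicals (0.002–200 uM) first sat 2 h over alginate-water beads, no S9. Data fitted bidirectionally, loss of signal meaning viability loss.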

Assay [18] has as its target Estrogen receptor (Homo sapiens) (UniProt P03372). Briefly: CCTE_Deisenroth_AIME_384WELL_LUC_Inactive: CCTE's 384-well Estrogen Receptor Transactivation Assay without AIME metabolic competence (ERTA luciferase; metabolism negative), Deisenroth Lab (AID 2284038; active = hit-call score of the fitted dose curve at least 0.9, where 1 is the maximum;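 also: VM7Luc4E2 breast cells given medium preincubated 2 h with S9-free microspheres; hits raise estrogen receptor luciferase signal so potencies reflect agonists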). Summed up:
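Chemicals (10-point series, 0.002 - 200 uM) were incubated 2 hours with alginate-water microsphere lids lacking S9, then the conditioned medium was transferred to VM7Luc4E2 breast cells for 24 hour. Luciferase induction was read by bioluminescence, fitted upward relative to 17beta-estradiol.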

Assay [19] shares this target. Briefly: CCTE_Deisenroth_AIME_384WELL_LUC_Shift: CCTE's 384-well Estrogen Receptor Transactivation Assay with AIME metabolic competence data shift (ERTA luciferase; difference in metabolism positive and negative), Deisenroth Lab (AID 2284041).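 Also: shift is response with S9 minus without S9 so positive means metabolism raised ER signal.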 In a few lines: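 Test chemicals (0.002–200 uM, 10-point) were pre-incubated 2 h with alginate microspheres containing phenobarbital/beta-naphthoflavone-induced male Sprague Dawley rat liver S9 or water, then medium was transferred to VM7Luc4E2 cells for 24 h luciferase readout; shift = S9-positive minus S9-negative normalized response.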

Sequence of Estrogen receptor (Homo sapiens) (P03372 whole entry, looked up): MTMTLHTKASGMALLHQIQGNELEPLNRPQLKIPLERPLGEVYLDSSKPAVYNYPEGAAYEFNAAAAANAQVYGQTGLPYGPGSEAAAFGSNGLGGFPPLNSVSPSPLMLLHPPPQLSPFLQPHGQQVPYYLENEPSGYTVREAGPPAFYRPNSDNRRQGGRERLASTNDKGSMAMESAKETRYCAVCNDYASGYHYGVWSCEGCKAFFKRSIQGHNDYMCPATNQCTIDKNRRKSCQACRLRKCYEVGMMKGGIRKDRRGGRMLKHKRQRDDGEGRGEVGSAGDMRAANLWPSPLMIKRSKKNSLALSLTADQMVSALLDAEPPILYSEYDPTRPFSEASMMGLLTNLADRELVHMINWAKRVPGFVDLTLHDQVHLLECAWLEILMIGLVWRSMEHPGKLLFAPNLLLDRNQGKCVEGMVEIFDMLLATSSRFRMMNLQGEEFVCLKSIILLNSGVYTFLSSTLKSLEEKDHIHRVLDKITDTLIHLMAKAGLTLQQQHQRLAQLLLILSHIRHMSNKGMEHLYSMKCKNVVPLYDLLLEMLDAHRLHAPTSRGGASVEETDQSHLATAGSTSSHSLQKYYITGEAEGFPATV

Consider `CN(C)CCOC(C)(c1ccccc1)c1ccccn1` (stereo not drawn), for which the call in [1], in assay [2], in [3], in assay [4], in assay [5] and in assay [6] was inactive. Further, the call in [7], in assay [8], in assay [9], in assay [10], in [11] and in assay [12] was inactive. Further, the result in assay [13], in assay [14] and in [15] was inactive.
For the molecule `COc1ccccc1N=Nc1c(S(=O)(=O)O)cc2cc(S(=O)(=O)O)cc(NC(C)=O)c2c1O`, the molecule was called inactive in [16]. The AC50 in [17] was 42.9 µM (active).
Regarding `COCCc1ccc(OCC(O)CNC(C)C)cc1` (stereo not drawn), the molecule was classed as inactive in assay [1], in [2], in [3], in [4], in [5] and in assay [6]. For the same molecule, the molecule was called inactive in assay [7], in assay [8], in [9], in [10], in assay [11] and in assay [12]. Further, the molecule was called inactive in assay [13], in assay [14] and in assay [15].
Turning to `CCCCCCCCSCCO`, the result in assay [16] and in [17] was inactive.
With `CC(C)CCCCCCc1ccc(OCCOCCO)cc1`, the outcome in assay [16], in assay [18], in assay [17] and in assay [19] was inactive.
On to `COCCOCCOCCO`, for which the outcome in assay [1], in assay [2], in assay [16], in [17], in assay [3] and in [4] was inactive. The outcome in [5], in assay [6], in assay [7], in assay [8], in assay [9] and in assay [10] was inactive. Also, the molecule was classed as inactive in assay [11], in [12], in assay [13], in assay [14] and in assay [15].
For `OCc1cccc(Oc2ccccc2)c1`, the call in assay [16] was inactive.
Turning to `C=CC(C)(O)CCC=C(C)C` (stereo not drawn), the molecule was classed as inactive in assay [16] and in [17].

As usually defined, the AC50 is the concentration giving half of the maximal activity seen.
